Results filed as inconclusive are left out. Where a call stands in place of a potency, no number is given. Unmarked numbers belong to inactive results. Activity calls are given as the source filed them. Calls come from the whole dose curve; as a rule, active = well fitted inhibition curve with a large enough effect; inconclusive = small, poorly fitted or top-dose-only effect; inactive = no such curve, though single readings can be large or run the other way.
Potency is the fitted concentration of half-maximal effect.

This assay in a line: Tertiary RLuc qRT-PCR qHTS assay for Zika virus inhibitors (AID 1347169). For activity change, negative = inhibition: top concentration of the series differs between compounds. Note: nearly all actives have a fitted effect of over 55% in size. The note with it: infected Vero cells, reporter luminescence, 48-72 h; series mostly up to 45.9 µM. Put shortly:
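Orthogonal cell-based infection assay using recombinant ZIKV-RLuc (Cambodian) in Vero cells; compound added prior to virus at MOI 1-2. Incubation lasts 48-72 hrs at 37 degrees C before live-cell Renilla substrate is added and luminescence measured.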
On the technique in general: Quantitative PCR measures a nucleic acid by following its amplification.
Turning to `COc1ccccc1N1CCN(CCCNc2c(C)c(=O)n(C)c(=O)n2C)CC1`, the Potency entry is “inactive”.

As to `O=c1[nH]c(=S)[nH]c(-c2ccccc2)c1Cc1c(O)ccc2ccccc12`, the Potency result was “inactive”. As to `Cc1nc(N=Nc2cc(S(=O)(=O)O)c3cc([N+](=O)[O-])cc(S(=O)(=O)O)c3c2)c(COP(=O)(O)O)c(C=O)c1O`, the Potency entry is “inactive”.

With `Cc1cccc(C(=O)NCN2CCN(c3ccccc3C#N)CC2)c1`, the Potency entry was “inactive”.

Turning to `Nc1ccc(-c2ccc3ccccc3n2)cc1`, the Potency result was “inactive”. Same read-out and setting: as for `Cn1cc(C(F)(F)F)nc1-c1ccc(OCC(O)CNCCOc2ccc(O)c(C(N)=O)c2)cc1` (stereo not given), the entry is “inactive”; as for `Cn1c(=O)c2[nH]c(-c3ccc(S(=O)(=O)O)cc3)nc2n(C)c1=O`, “inactive”. As for `COc1cc2c(CCNC(C)=O)c[nH]c2cc1O`, the Potency entry was “inactive”. `C=CCN1CCc2c(cc(O)c(O)c2Br)[C@@H](c2ccccc2)C1`: the Potency is 11.7 µM (active). With `Cc1nc(N=Nc2ccc(S(=O)(=O)O)cc2S(=O)(=O)O)c(COP(=O)(O)O)c(C=O)c1O`, the activity change, negative = inhibition is 33.6% [at 5.25 µM].

The record behind these values is PubChem BioAssay (NCATS).
